Assay outcomes deposited in PubChem by several laboratories.
Only some compounds are listed: those with a hit (about 3.6% of all), similar ones and a draw of the others.
BJeLR lethal – BJeLR cell viability loss | inhibition, % (concentration not given with the values) | BJeLR (HRASV12) viability, CellTiter-Glo ATP luminescence, 48 h | hit rate 0.17% among 300,000; in the data active means inhibition above about 50%; inconclusive means no clear call, values can overlap the other calls
Anthrax LF prot – blocks Bacillus anthracis lethal factor protease. multiplex microsphere protease cleavage assay, LF. hit rate 0.12% among 360,000. inhibition, % at 10 µM. P15917
SARS 3CLpro inh – SARS-CoV 3CLpro protease inhibition. inhibition, % at 6 µM. hit rate 0.14% among 290,000. recombinant SARS-CoV 3CLpro, quenched FRET peptide cleavage. P0C6X7; in the data active means inhibition above about 12%
BoNT-A LC inh2 – BoNT A light chain protease inhibition; multiplex microsphere protease substrate cleavage, flow cytometry; inhibition, % at 10 µM; hit rate 0.17% among 360,000; AID 588499
BoNT-F LC inh – blocks Botulinum neurotoxin F light chain protease. Multiplex microsphere protease cleavage assay, flow cytometry. AID 588497. inhibition, % at 10 µM. hit rate 0.22% among 360,000; in the data active means inhibition above about 35%, passing the limit was not always enough; inconclusive means no clear call, values can overlap the other calls
Bead autofluor – compound fluorescence in toxin protease inhibitor counterscreen. compound autofluorescence counterscreen, microsphere flow cytometry; hits give high values. fluorescence intensity (concentration not given with the values). hit rate 3.1% among 360,000; in the data active means fluorescence intensity above about 16000; inconclusive means no clear call, values can overlap the other calls
Each line names hits and unclear results; the compound was inactive in the other large screens. Unless noted, no stated cut-off is given here; in the data, active means inhibition above about 30%; inconclusive means no clear call, values can overlap the other calls; inactive means below that.

O=C(NCc1cccs1)C1CCCN1S(=O)(=O)c1ccccc1F (stereo not given)	BoNT-A LC inh2 inconclusive, Bead autofluor 19819
Cc1ccccc1NC(=O)c1ccc(C)c(S(=O)(=O)Nc2ccccn2)c1	Bead autofluor 18024
COc1ccc2c3c([nH]c2c1)C1(NCC3)C(=O)Nc2ccccc21 (stereo not given)	none
Cc1ccc(C(=O)NCCC2=CCCCC2)cc1S(=O)(=O)N1CCCCC1	none (no result: SARS 3CLpro inh)
CC(C)Cn1cc(C(=O)N2CCC3(CC2)OCCO3)c2c3ccccc3n(C)c2c1=O	none
CCN(CC)c1ccc(/C=C/C(=O)C2C(=O)C=C(C)OC2=O)cc1 (stereo not given)	Anthrax LF prot 73.0, BoNT-A LC inh2 70.0, BoNT-F LC inh 154.2, Bead autofluor 66487
CC(C)c1c(O)nc(SCCC(=O)O)[nH]c1=O	none
Cc1ccccc1C(=O)NC1CCN(CC(=O)Nc2nccs2)CC1	BoNT-A LC inh2 inconclusive, Bead autofluor 20345
CCOC(=O)c1c(NC(C)=O)sc2c1CCC(C=NCCCN(CC)CC)=C2Sc1ccccc1	Anthrax LF prot 31, BoNT-A LC inh2 68
Cc1ccc(S(=O)(=O)Nc2ccc(N3CCOCC3)nc2)cc1	none
C(=N\n1cnc2ccccc21)/c1cccnc1	Bead autofluor 22275
COC(=O)/C(=N/Nc1ccccc1C)Sc1nnc(C(O)c2ccccc2)n1-c1ccccc1 (stereo not given)	none
COc1cccc(-n2nnc3c(=O)n(CC(=O)N4CCCc5ccccc54)cnc32)c1	none
Nc1ccccc1-c1nnc(SCC(=O)Nc2ccccc2OC(F)F)[nH]c1=O	none (no result: BJeLR lethal, SARS 3CLpro inh)
O=C(NCC(=O)N1CCN(Cc2c(F)cccc2Cl)CC1)c1cccs1	none (no result: BJeLR lethal, SARS 3CLpro inh)
c1ccc(Cn2nnnc2-c2ccco2)cc1	Bead autofluor 16264
COc1cc(SC)ccc1C(=O)Nc1nc2ccccc2[nH]1	BJeLR lethal 121.2
CCCCN1C(=O)NC(=O)C2(Cc3ccccc3N3CCOCC32)C1=O (stereo not given)	none
Cc1cc(Nc2cnc3ccccc3n2)n(-c2ccccc2)n1	Bead autofluor 17464
Cc1ccc(-c2nnc(-c3ccncc3)n2-c2ccc(C)cc2)cc1	BoNT-A LC inh2 inconclusive, Bead autofluor 21828
O=c1ccc2c(-c3ccccc3)c3ccc(O)cc3oc-2c1	Anthrax LF prot 56, BoNT-F LC inh 88
COc1ccccc1C(=O)Nc1nc2ccccc2[nH]1	BJeLR lethal 108.9
COCCn1c(=NC(=O)c2cc(-c3cccs3)nc3ccccc23)sc2cc(S(N)(=O)=O)ccc21	BoNT-A LC inh2 34
O=C(C1CCN(S(=O)(=O)c2cccs2)CC1)N1CCN(c2ccccc2)CC1	Bead autofluor 16746
COc1ccccc1C(=O)Nc1nnc([C@H]2C[C@H](O)[C@@H](CO)O2)s1	none (no result: BJeLR lethal, SARS 3CLpro inh)
CCOc1cccc(/C=N/Nc2ccc(S(=O)(=O)N(CC)CC)cn2)c1O	BJeLR lethal 51.6
CCOC(=O)Cc1csc(NC(=O)CSc2nc3sc(C(=O)O)c(C)c3c(=O)[nH]2)n1	BoNT-A LC inh2 inconclusive, Bead autofluor 22793
O=C(CSc1nc2ncccc2[nH]1)Nc1c(F)cc(F)cc1Br	none
Cc1ccc(CN(c2ccc(C(=O)Nc3ccc4c(c3)OCO4)cc2)S(C)(=O)=O)cc1	none
CCc1nc2oc3ccccc3c(=O)c2c(=O)n1Cc1ccccc1	none
O=C(Cn1nc(-c2ccccc2)ccc1=O)Nc1ccc(-n2cnnn2)cc1	none
O=C(NCCO)/C(=C\c1ccco1)NC(=O)c1cccs1	none
CCc1cc(C(=O)NNC(=S)Nc2cc(C)ccc2C)cs1	Bead autofluor 23483
O=C(CCSc1ccc(Cl)cc1)c1ccco1	none
CC1(C(=O)NS(=O)(=O)Cc2cccc(Cl)c2)CCN1C(=O)C1(c2ccc(Cl)cc2)CCC1 (stereo not given)	none (no result: BJeLR lethal, SARS 3CLpro inh)
CCOC(=O)c1cc2sccc2n1CC(=O)Nc1ccc(OC)cc1OC	none
O=C(c1ccccc1)n1ccn(-c2ccccc2)c1=S	BoNT-A LC inh2 inconclusive, Bead autofluor 19357
Cc1ccc(S(=O)c2snnc2C)cc1 (stereo not given)	none
COC(=O)c1ccccc1S(=O)(=O)N1Cc2cc([N+](=O)[O-])ccc2Oc2ccccc21	none
Clc1cccc(Cl)c1CO/N=C/c1c(-c2ccccc2)nc2n1CCS2	BoNT-A LC inh2 inconclusive, Bead autofluor 23470
COCCN1CCN(C(=O)C2CCC(=O)N(CCc3ccccc3)C2)CC1 (stereo not given)	none
COc1ccc(-c2ccnc3nc(-n4cccc4)nn23)cc1	Bead autofluor 20861
CCCCNC(=O)c1cn(CC(C)C)c(=O)c2c1c1ccccc1n2C	none
CCOc1cc(Br)ccc1S(=O)(=O)N1CC(C)OC(C)C1 (stereo not given)	Bead autofluor 20570
CC(=O)c1ccc(N2CCN(CC(=O)NC(=O)NCc3ccccc3)CC2)cc1	none (no result: BJeLR lethal, SARS 3CLpro inh)
Oc1c(C=C2N=c3ccccc3=N2)sc(=S)n1-c1ccc(F)cc1	Anthrax LF prot 34, BoNT-A LC inh2 54
COCCNC(=O)C(c1ccco1)N(Cc1ccc(OC)cc1)C(=O)Cn1nnc2ccccc21 (stereo not given)	BoNT-F LC inh 39
CC(Oc1ccccc1)C(=O)NNC(=O)c1ccccn1 (stereo not given)	none
Cc1cccc(NC(=S)N(C)C2(c3ccccc3Cl)CCCCC2=O)c1 (stereo not given)	Bead autofluor 22871
Cc1ccc(C)c(NC(=S)NNC(=O)c2csc3c2CCCC3)c1	Bead autofluor 16276
OCCNCCCOc1ccc(Cl)cc1Br	Bead autofluor 22475
COc1ccc(CNCCC2(O)CC(C)N(C)CC2C)cc1OC (stereo not given)	BoNT-F LC inh inconclusive
O=C1SC(SCc2ccccc2)=N/C1=C\c1ccco1	Bead autofluor 23038
CCCCn1nnc(NC(=O)CCC)n1	Bead autofluor 19212
Cc1cccc(NS(=O)(=O)c2ccc(-c3cnc(C4CC4)o3)cc2)c1C	BJeLR lethal 53
O=C(c1cc(COc2c(F)cccc2F)on1)N1CC[C@@H]2CCCC[C@H]2C1	none (no result: BJeLR lethal, SARS 3CLpro inh)
C=CCn1c(CCNC(=O)c2cccs2)nnc1SCC(=O)Nc1cccc(C(C)=O)c1	none
O=C(Nc1cccc(-c2cn3cccnc3n2)c1)c1ccc(Br)o1	BoNT-A LC inh2 inconclusive, Bead autofluor 22911
Cc1ccc(C(=O)N2CCc3ccccc3C2)cc1S(=O)(=O)N1CCOCC1	none
CC(=O)c1cccc(NC(=O)c2ccc3c(c2)C(=O)N(Cc2cccnc2)C3=O)c1	none
O=c1[nH]c2ccccc2n1CCCSCCCn1c(=O)[nH]c2ccccc21	BoNT-A LC inh2 inconclusive, Bead autofluor 19717
O=C(Nc1ccccc1)C1CCCCC1	BoNT-A LC inh2 inconclusive, Bead autofluor 21764
CCN(C(=O)CN1CCC(C(=O)OC)CC1)c1c(N)n(Cc2ccccc2)c(=O)[nH]c1=O	none (no result: BJeLR lethal, SARS 3CLpro inh)
CC(=O)c1ccc(-n2c(CCC(=O)O)ccc2-c2cccs2)cc1	none
CCn1cc(Cl)c(C(=O)N2N=C3/C(=C/c4cccs4)CCCC3C2c2cccs2)n1 (stereo not given)	Bead autofluor 23292
N#CC(c1ccccc1)C(CC(=O)c1ccccc1)c1ccccc1 (stereo not given)	none (no result: BJeLR lethal, SARS 3CLpro inh)
